Whole data set: some 33,000 sequences, median “E-score (-0.5 to 0.5)” near -0.016, cut for the highest 2% near 0.32. This is one part of a sample in which the highest values are shown more often than they occur.
Target: T1, Stp1 (UniProt B3LFK1)
T1 sequence: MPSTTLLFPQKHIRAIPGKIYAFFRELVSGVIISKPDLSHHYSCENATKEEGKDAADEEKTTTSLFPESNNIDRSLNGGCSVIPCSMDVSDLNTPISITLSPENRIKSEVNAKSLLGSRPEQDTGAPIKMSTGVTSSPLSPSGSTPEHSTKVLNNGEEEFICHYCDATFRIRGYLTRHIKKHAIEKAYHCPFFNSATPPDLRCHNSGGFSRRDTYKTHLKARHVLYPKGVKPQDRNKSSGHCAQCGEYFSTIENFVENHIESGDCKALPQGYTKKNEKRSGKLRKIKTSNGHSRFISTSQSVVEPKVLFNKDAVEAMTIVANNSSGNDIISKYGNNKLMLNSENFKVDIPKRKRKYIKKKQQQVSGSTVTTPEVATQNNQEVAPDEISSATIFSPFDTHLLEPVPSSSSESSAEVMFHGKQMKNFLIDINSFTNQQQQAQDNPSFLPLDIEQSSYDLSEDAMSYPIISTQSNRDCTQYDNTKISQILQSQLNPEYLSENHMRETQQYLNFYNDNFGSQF
Assay: PBM E-score (8-mer binding enrichment) (E-score (-0.5 to 0.5)); higher = stronger / more preferred TF binding
Settings: protein concentration: 200 nM; construct: GST-full length
Protocol: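 Universal 'all 10-mer' protein binding microarrays (Agilent AMADID 015681) probed with GST-tagged S. cerevisiae TFs (full-length or DBD) made by in vitro transcription/translation (PURExpress), about 100-200 nM. Bound TF was detected with fluorescent anti-GST. Each ungapped 8-mer (which stands for itself and its reverse complement) is scored by the PBM enrichment score (E-score), a modified Wilcoxon-Mann-Whitney statistic from -0.5 to +0.5, computed with the Universal PBM Analysis Suite. Scale: above 0.35 generally sequence-specific binding.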

Row | Sequence | PBM E-score
1 | CCGCGGCG | 0.435
2 | AGCCGCTC | 0.337
3 | AATGCCGG | 0.137
4 | TAGATCAA | -0.00316
5 | AGGTGGCG | -0.0008
6 | AAGCGGCG | 0.458
7 | GATTTGCC | 0.219
8 | CCACGCCA | 0.0283
9 | AGCGCCAC | 0.13
10 | CCCGCAAC | 0.097
11 | ACCCGCAT | 0.1
12 | CTGATGCC | 0.187
13 | CGTGTGGC | 0.353
14 | AGGTAGCG | -0.105
15 | AGAGGCAT | 0.242
16 | GGCCCCCA | -0.406
17 | GCAACTAA | 0.263
18 | CTCTGGCA | -0.203
19 | AGTGGGCG | 0.0679
20 | AGGCACCA | 0.366
21 | AAACGGAG | 0.18
22 | GCCGTACC | 0.46
23 | CACGTGGC | 0.213
24 | AAGCGGCC | 0.282
25 | ACTCCAGG | -0.175
26 | CCATACGG | 0.395

Row | Sequence | PBM E-score
27 | CACGGTAC | 0.0963
28 | CCGCCGGC | 0.165
29 | GAAGAGGA | -0.286
30 | ACCTTTCC | -0.194
31 | GAACGCCA | 0.0737
32 | GACGGCGC | 0.451
33 | GCGAGGCA | 0.439
34 | GCCGCTCC | 0.398
35 | CACAGCCG | 0.327
36 | AGCGCAAA | -0.0739
37 | CCGGCAGC | -0.063
38 | CGAGCTAG | -0.0273
39 | CTTCAGAC | -0.00198
40 | CCGCCGGA | 0.0267
41 | GATATATA | 0.314
42 | CGCACGGA | 0.39
43 | GCAGGCAC | 0.0604
44 | ACGGCTTG | 0.335
45 | ACCGGCAT | 0.0121
46 | CCGGCTCC | -0.129
47 | CAGCTCTC | -0.325
48 | GACGGCTC | 0.307
49 | GAATAGTC | -0.205
50 | AGTGTGGC | 0.068
51 | CAGTGTCA | 0.0177
52 | GGGCATAC | -0.00074

Row | Sequence | PBM E-score
53 | AAAGAAAT | 0.128
54 | AATCGATG | 0.174
55 | AACACTCT | 0.00778
56 | CACTTAGC | 0.0853
57 | CATTCGAC | -0.0891
58 | GAGGACAA | -0.101
59 | CGCAAGGC | 0.388
60 | GAAAGGAC | 0.0713
61 | ACGCGGTA | 0.0505
62 | AGCCAGGC | -0.101
63 | CCGGCACG | 0.27
64 | AAGACGGT | -0.169
65 | ACGCGCCG | 0.412
66 | TGAGAAAA | 0.116
67 | AACGCGGG | 0.184
68 | CCCGGGCC | -0.151
69 | AGTGGCAA | 0.162
70 | CCCCGCAG | -0.0786
71 | CTGCGGCA | 0.422
72 | CGCTGGAG | -0.107
73 | AGAACATA | 0.00125
74 | ATAAAGGG | 0.0416
75 | CTGGAAAG | -0.15
76 | CATCGCCG | 0.375
77 | CTATGCTA | -0.0393
78 | AGTACGGG | -0.156

Row | Sequence | PBM E-score
79 | AATGCCGT | 0.485
80 | CGCCTTAA | 0.211
81 | AGTGCCAC | 0.242
82 | GCGGCACA | 0.463
83 | ACGCGCGC | 0.289
84 | CGGTATGC | -0.0255
85 | GCGCCTTA | 0.399
86 | ACGGCAGG | 0.343
87 | CTACCGCA | 0.0499
88 | ATGGGTCA | -0.255
89 | CCTGCGGC | 0.331
90 | AGGCGGAA | 0.0802
91 | ACGGGGGC | -0.325
92 | AAACGGTT | -0.155
93 | GGGCCTCA | -0.0568
94 | ACAAGGCG | 0.38
95 | CAGATTTA | 0.198
96 | CCGCGCCG | 0.462
97 | ACCCGTTC | 0.0622
98 | AACCGCAC | 0.0401
99 | CCGAGGCC | -0.22
100 | ATAGGCGA | -0.0945
101 | GCGCCCCC | -0.129
102 | GAAGCGGC | 0.426
103 | AAAGTATC | 0.118
104 | GATGCGCC | 0.194

Row | Sequence | PBM E-score
105 | CCCGGTTA | -0.0439
106 | ACTACGGG | -0.222
107 | GTGCCAAA | 0.119
108 | GGGGCACA | 0.0124
109 | CACCGACA | 0.0706
110 | CCACCTGC | -0.021
111 | ACCGCGCC | 0.3
112 | GGAGCACC | -0.188
113 | GACGGCTA | 0.235
114 | AAAGGATT | -0.109
115 | ATAAGGCA | 0.299
116 | TTCGGCAA | 0.088
117 | GATTTAAC | 0.148
118 | CATGTGGC | 0.32
119 | AAGCCGAA | 0.116
120 | GCGCGCGC | 0.396
121 | CCTCCAGC | -0.217
122 | ACGTGGCA | 0.152
123 | AGTCGCGC | 0.0334
124 | AGCCGCAG | 0.258
125 | CCATGGCA | 0.0885
126 | CTGGGGGA | -0.35
127 | AAGAGCCG | 0.336
128 | CCGCGGAA | 0.183
129 | GGGCTGAC | -0.134
130 | GAGAACAA | 0.145

Row | Sequence | PBM E-score
131 | CACCGTAC | 0.121
132 | CGCCCTGA | 0.0616
133 | AAACTGCG | -0.0893
134 | AGGGGGCG | -0.0306
135 | CTCGCGGC | 0.334
136 | AATTACTC | 0.144
137 | CGCAAAAG | 0.0708
138 | CGATAGGC | 0.135
139 | ACGGCAGA | 0.367
140 | TCCTCTAA | -0.222
141 | ATTCTTCG | 0.00242
142 | AAAATGCT | 0.164
143 | GAAGCGCA | -0.0259
144 | ACGGTGCC | 0.396
145 | CGCTTACA | 0.0771
146 | CCGGCGAA | 0.088
147 | ACAGCAGT | -0.0354
148 | CGCTAGGA | -0.0128
149 | ATGCCCTA | 0.168
150 | CTGGCCCC | -0.311
151 | TAGCCGCA | 0.348
152 | ACGGCTTC | 0.417
153 | ACGGCTCA | 0.403
154 | CGGCAAGC | 0.124
155 | AGTCGCCC | -0.174
156 | ACCAGGGT | -0.398

Row | Sequence | PBM E-score
157 | CGGCAACG | 0.368
158 | AGACTCAG | -0.133
159 | CTACGGCA | 0.473
160 | GTAGAGTA | 0.0935
161 | CATGCACA | 0.0872
162 | CCAAGAGC | 0.0254
163 | AAGCTCAA | -0.135
164 | CCCGCGCG | 0.328
165 | CTATGCAA | -0.0966
166 | ACCTATCG | 0.0549
167 | CGGCTTAA | 0.318
168 | AGCAGCGC | 0.0916
169 | GCGTGAGC | 0.193
170 | ACCGTATA | -0.0953
171 | CATTCTCG | 0.128
172 | CAACCAGG | -0.196
173 | AAAAGAAT | 0.322
174 | CCCCTTAA | -0.172
175 | CACCCAGA | -0.257
176 | AGTATTCG | 0.0476

Source: the supplement of paper PMC3334620
